Results published in PubChem BioAssay AID1508601 (ICCB-Longwood Screening Facility, Harvard Medical School, 2020).
Among all 5,700 compounds or so, about 85 (1%) were called active. No stated cut-off is given here; in the data, active means p53-positive nuclei above about 36% (passing the limit was not always enough); inactive means the rest. The list comes from a sample in which actives are over-represented; it also holds similar structures and randomly drawn compounds.

Legend:
[1] = nuclear p53 accumulation, HPV+ cells – imaging, p53-positive nuclei imaging, 24 h, 48 h (AID 1508601); details: 24/48 h
[2] = biological target: Cellular tumor antigen p53 (Homo sapiens) (UniProt P04637); experiment: as above; details: 24/48 h, stronger effect = higher value
[3] = measured here: cell number at 24 h, Library stock concentration: 10 mM
[4] = measured here: cell number at 48 h, Library stock concentration: 10 mM
[5] = Library stock concentration: 10 mM
[6] = measured here: p53 positive nuclei at 24 h, Library stock concentration: 10 mM
[7] = measured here: cell number at 24 h, Library stock concentration: 3.33 mM
[8] = measured here: cell number at 48 h, Library stock concentration: 3.33 mM
[9] = Library stock concentration: 3.33 mM
[10] = measured here: p53 positive nuclei at 24 h, Library stock concentration: 3.33 mM
[11] = measured here: cell number at 24 h, Library stock concentration: 80 uM
[12] = measured here: cell number at 24 h, Library stock concentration: 400 uM
[13] = measured here: cell number at 24 h, Library stock concentration: 2 mM
[14] = measured here: cell number at 48 h, Library stock concentration: 80 uM
[15] = measured here: cell number at 48 h, Library stock concentration: 400 uM
[16] = measured here: cell number at 48 h, Library stock concentration: 2 mM
[17] = Library stock concentration: 80 uM
[18] = Library stock concentration: 400 uM
[19] = Library stock concentration: 2 mM
[20] = measured here: p53 positive nuclei at 24 h, Library stock concentration: 80 uM
[21] = measured here: p53 positive nuclei at 24 h, Library stock concentration: 400 uM
[22] = measured here: p53 positive nuclei at 24 h, Library stock concentration: 2 mM
[23] = measured here: cell number at 24 h, concentration not given here
[24] = measured here: cell number at 48 h, concentration not given here
[25] = measured here: p53 positive nuclei at 24 h, concentration not given here

Sequence of Cellular tumor antigen p53 (Homo sapiens) (P04637 whole entry, looked up): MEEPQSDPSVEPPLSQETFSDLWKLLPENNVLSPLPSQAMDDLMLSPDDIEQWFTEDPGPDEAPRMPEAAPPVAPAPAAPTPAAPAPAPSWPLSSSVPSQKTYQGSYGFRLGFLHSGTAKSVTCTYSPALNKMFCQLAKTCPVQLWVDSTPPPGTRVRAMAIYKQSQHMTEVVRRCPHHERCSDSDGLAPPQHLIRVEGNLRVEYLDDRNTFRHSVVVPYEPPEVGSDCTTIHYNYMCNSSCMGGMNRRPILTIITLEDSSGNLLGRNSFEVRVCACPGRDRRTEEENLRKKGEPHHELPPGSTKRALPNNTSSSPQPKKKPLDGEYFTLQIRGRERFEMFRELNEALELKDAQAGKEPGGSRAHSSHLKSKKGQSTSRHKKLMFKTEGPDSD

Cc1cc(C)c(N(Cc2ccccc2)S(=O)(=O)c2ccc(OCCNC(=O)c3cc4ccccc4o3)cc2)c(C(=O)NO)c1
nuclei count, normalised ([1]; measured here: cell number at 24 h, Library stock concentration: 46 uM): 106% | nuclei count, normalised ([1]; measured here: cell number at 24 h, Library stock concentration: 278 uM): 102% | nuclei count, normalised ([1]; measured here: cell number at 24 h, Library stock concentration: 1.67 mM): 106% | nuclei count, normalised [1, 3]: 108% | nuclei count, normalised ([1]; measured here: cell number at 48 h, Library stock concentration: 46 uM): 108% | nuclei count, normalised ([1]; measured here: cell number at 48 h, Library stock concentration: 278 uM): 104% | nuclei count, normalised ([1]; measured here: cell number at 48 h, Library stock concentration: 1.67 mM): 111% | nuclei count, normalised [1, 4]: 119% | p53-positive nuclei, normalised ([2]; Library stock concentration: 46 uM): -0.344% (inactive) | p53-positive nuclei, normalised ([2]; Library stock concentration: 278 uM): -0.116% (inactive) | p53-positive nuclei, normalised ([2]; Library stock concentration: 1.67 mM): -0.271% (inactive) | p53-positive nuclei, normalised [2, 5]: 0.0163% (inactive) | p53-positive nuclei, normalised ([2]; measured here: p53 positive nuclei at 24 h, Library stock concentration: 46 uM): -0.21% | p53-positive nuclei, normalised ([2]; measured here: p53 positive nuclei at 24 h, Library stock concentration: 278 uM): -0.21% | p53-positive nuclei, normalised ([2]; measured here: p53 positive nuclei at 24 h, Library stock concentration: 1.67 mM): -0.139% | p53-positive nuclei, normalised [2, 6]: -0.147%

CN(C)Cc1c(C(=O)NCCOc2ccc(C(=O)NO)cc2)oc2ccccc12
nuclei count, normalised [1, 7]: 40% | nuclei count, normalised [1, 8]: 23.5% | p53-positive nuclei, normalised [2, 9]: 74.6% (active) | p53-positive nuclei, normalised [2, 10]: 61.4%

CC(C)C1C(=O)NC(CCCN=C(N)N)C(=O)NCC(=O)NC(CC(=O)O)C(=O)NC(Cc2ccccc2)C(=O)N1C (stereo not given)
nuclei count, normalised [1, 11]: 104% | nuclei count, normalised [1, 12]: 96.6% | nuclei count, normalised [1, 13]: 88.2% | nuclei count, normalised [1, 7]: 88.5% | nuclei count, normalised [1, 3]: 51.2% | nuclei count, normalised [1, 14]: 94.6% | nuclei count, normalised [1, 15]: 89.6% | nuclei count, normalised [1, 16]: 76.5% | nuclei count, normalised [1, 8]: 85.4% | nuclei count, normalised [1, 4]: 34.6% | p53-positive nuclei, normalised [2, 17]: 0.242% (inactive) | p53-positive nuclei, normalised [2, 18]: 0.104% (inactive) | p53-positive nuclei, normalised [2, 19]: -0.113% (inactive) | p53-positive nuclei, normalised [2, 9]: -0.0271% (inactive) | p53-positive nuclei, normalised [2, 5]: -0.0215% (inactive) | p53-positive nuclei, normalised [2, 20]: 0.00102% | p53-positive nuclei, normalised [2, 21]: -0.0368% | p53-positive nuclei, normalised [2, 22]: -0.0914% | p53-positive nuclei, normalised [2, 10]: -0.218% | p53-positive nuclei, normalised [2, 6]: -0.22%

CC(CCC(=O)O)C1CC[C@H]2[C@@H]3C(O)C[C@@H]4CC(O)CC[C@]4(C)[C@@H]3CC[C@]12C (stereo not given in full)
nuclei count, normalised [1, 11]: 103% | nuclei count, normalised [1, 12]: 104% | nuclei count, normalised [1, 13]: 103% | nuclei count, normalised [1, 3]: 105% | nuclei count, normalised [1, 14]: 101% | nuclei count, normalised [1, 15]: 101% | nuclei count, normalised [1, 16]: 100% | nuclei count, normalised [1, 4]: 106% | p53-positive nuclei, normalised [2, 17]: 0.0117% (inactive) | p53-positive nuclei, normalised [2, 18]: -0.178% (inactive) | p53-positive nuclei, normalised [2, 19]: 0.0148% (inactive) | p53-positive nuclei, normalised [2, 5]: -0.147% (inactive) | p53-positive nuclei, normalised [2, 20]: 0.00498% | p53-positive nuclei, normalised [2, 21]: -0.109% | p53-positive nuclei, normalised [2, 22]: -0.106% | p53-positive nuclei, normalised [2, 6]: -0.11%

O=C(O)CCCc1c[nH]c2ccccc12
nuclei count, normalised [1, 7]: 110% | nuclei count, normalised [1, 8]: 101% | p53-positive nuclei, normalised [2, 9]: -0.0398% (inactive) | p53-positive nuclei, normalised [2, 10]: 2.53%

OCc1c[nH]c2ccccc12
nuclei count, normalised [1, 11]: 116% | nuclei count, normalised [1, 12]: 113% | nuclei count, normalised [1, 13]: 124% | nuclei count, normalised [1, 7]: 121% | nuclei count, normalised [1, 3]: 113% | nuclei count, normalised [1, 14]: 111% | nuclei count, normalised [1, 15]: 105% | nuclei count, normalised [1, 16]: 115% | nuclei count, normalised [1, 8]: 105% | nuclei count, normalised [1, 4]: 106% | p53-positive nuclei, normalised [2, 17]: -0.0881% (inactive) | p53-positive nuclei, normalised [2, 18]: 0.33% (inactive) | p53-positive nuclei, normalised [2, 19]: 0.0198% (inactive) | p53-positive nuclei, normalised [2, 9]: -0.0843% (inactive) | p53-positive nuclei, normalised [2, 5]: -0.042% (inactive) | p53-positive nuclei, normalised [2, 20]: -0.0144% | p53-positive nuclei, normalised [2, 21]: 0.188% | p53-positive nuclei, normalised [2, 22]: 0.151% | p53-positive nuclei, normalised [2, 10]: -0.374% | p53-positive nuclei, normalised [2, 6]: 0.0508%

O=C(C=Cc1ccc(CN(CCO)CCc2c[nH]c3ccccc23)cc1)NO
nuclei count, normalised [1, 7]: 37.8% | nuclei count, normalised [1, 8]: 20.4% | p53-positive nuclei, normalised [2, 9]: 113% (active) | p53-positive nuclei, normalised [2, 10]: 94.4%

CCc1cc2c(cc1CC)CC(NCC(O)c1ccc(O)c3[nH]c(=O)ccc13)C2 (stereo not given)
nuclei count, normalised [1, 7]: 112% | nuclei count, normalised [1, 8]: 110% | p53-positive nuclei, normalised [2, 9]: -0.298% (inactive) | p53-positive nuclei, normalised [2, 10]: -0.54%

CCCCC[C@H](O)/C=C/[C@H]1[C@H](O)CC(=O)[C@@H]1C/C=C\CCCC(=O)OC
nuclei count, normalised [1, 23]: 111% | nuclei count, normalised [1, 24]: 106% | p53-positive nuclei, normalised ([2]; concentration not given here): -0.0657% (inactive) | p53-positive nuclei, normalised [2, 25]: 0.249%

CCC(CC)(NC(=O)C(C)C)C(=O)NC(CCCN=C(N)N)C(=O)NC1(C(=O)NC(c2ccc(F)cc2)c2ccc(F)cc2)CCCC1 (stereo not given)
nuclei count, normalised [1, 7]: 107% | nuclei count, normalised [1, 8]: 102% | p53-positive nuclei, normalised [2, 9]: -0.0557% (inactive) | p53-positive nuclei, normalised [2, 10]: -0.115%

c1ccc(-c2nc3c(cnn3C3CCCCC3)[nH]2)c(Cn2cccn2)c1
nuclei count, normalised [1, 23]: 106% | nuclei count, normalised [1, 24]: 110% | p53-positive nuclei, normalised ([2]; concentration not given here): -0.0852% (inactive) | p53-positive nuclei, normalised [2, 25]: 0.144%

CC(/C=C/C(=O)NO)=C\[C@@H](C)C(=O)c1ccc(N(C)C)cc1
nuclei count, normalised [1, 23]: 53.4% | nuclei count, normalised [1, 24]: 27.6% | p53-positive nuclei, normalised ([2]; concentration not given here): 55.3% (active) | p53-positive nuclei, normalised [2, 25]: 61.3%

CN(C)c1ccc(C(=O)NCCCCCC(=O)NO)cc1
nuclei count, normalised [1, 23]: 110% | nuclei count, normalised [1, 24]: 106% | p53-positive nuclei, normalised ([2]; concentration not given here): 0.149% (inactive) | p53-positive nuclei, normalised [2, 25]: 0.257%

CC(C=CC(=O)NO)=CC(C)C(=O)c1ccc(N(C)C)cc1 (stereo not given)
nuclei count, normalised [1, 7]: 35.3% | nuclei count, normalised [1, 8]: 21.2% | p53-positive nuclei, normalised [2, 9]: 88.9% (active) | p53-positive nuclei, normalised [2, 10]: 74.9%

CN(C)c1ccc(C(=O)NCCCCCCC(=O)NO)cc1
nuclei count, normalised [1, 7]: 54.1% | nuclei count, normalised [1, 23]: 116% | nuclei count, normalised [1, 8]: 44.8% | nuclei count, normalised [1, 24]: 100% | p53-positive nuclei, normalised [2, 9]: 25% (inactive) | p53-positive nuclei, normalised ([2]; concentration not given here): 0.296% (inactive) | p53-positive nuclei, normalised [2, 10]: 45% | p53-positive nuclei, normalised [2, 25]: 0.159%
